Bioassay records (PubChem BioAssay)
KCNQ2 inh = KCNQ2 (rat) channel inhibition; O88943; CHO-K1 KCNQ2, FluxOR thallium flux, 20 min; active compounds read low; B-score at 10 µM; 1.1% of 310,000 active; AID 2156;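 active means fluorescence ratio B-score at most minus 3 library SDs, with starting brightness B-score within 2 library SDs, cut at about -5.5 in these data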
KCNQ2 enhance = enhances the rat KCNQ2 potassium channel | O88943 | CHO-K1 KCNQ2, FluxOR thallium flux fluorescence; active compounds read high | B-score at 10 µM | 0.54% of 310,000 active | AID 2239;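 active means fluorescence ratio B-score at least 3 SD of library B-scores, with initial fluorescence B-score within 3 of them, cut at about 5.3 in these data; same plate scores as AID 2156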;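 further: B-score of peak minus minimum over baseline fluorescence ratio after K+ and Tl+ stimulus; positive B-score means potentiation of KCNQ2 with more thallium influx and brighter signal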
Starred values were filed as active, the others as inactive; i = inactive; nt = no result shown. Compounds with a hit are over-represented: about 1.6% of the library has one in this group of screens.

SMILES	KCNQ2 inh	KCNQ2 enhance
CC(=O)N1CCN(c2ccccc2NC(=O)COc2ccccc2C)CC1	i	nt
COc1cccc(CN2CCNC(=O)C2CC(=O)NCC(C)(C)N2CCOCC2)c1OC (configuration not stated)	i	nt
COc1ccc(CNC(=O)CN(C(=O)CCC(=O)Nc2nccs2)c2ccc3c(c2)OCO3)cc1	i	nt
CCOc1ccc(N(CC)C(=O)CCS(=O)(=O)c2cccc3nonc23)cc1	i	nt
O=C(Nc1ccccc1C(=O)NC(Cc1ccccc1)C(=O)NC1CCCCC1)c1ccccc1 (configuration not stated)	-7.2*	-7.2
COc1ncnc2c1sc1nc(-c3ccccc3)c3c(c12)CCCC3	i	0.04
Cc1nc(NC(=O)C2CC2)sc1C(=O)N1CCCCC1	i	1.2
CO/C=C\C=C/c1nnn(-c2ccc(Cl)cc2)n1	-6.9*	-6.9
CCn1c(C)c(C)c2cc(C(=O)N3CCc4ccccc4C3)ccc21	-6*	-6
CCCC(=O)NCc1ccccc1Cl	i	nt
O=C(C1CC1)N(CCN(Cc1ccccc1)C(=O)C1CC1)Cc1ccccc1	-7.1*	-7.1
Cc1ccc(C(=O)c2c3ccc([N+](=O)[O-])cc3[n+]([O-])n2CCCN)cc1	i	nt
COc1cc2c(c3oc(-c4ccccc4)cc(=O)c13)C=CC(C)(C)O2	-6*	-6
CC(=O)c1cc2c(cc1NC(=O)Nc1cccc(Cl)c1)OCCO2	-6.3*	-6.3
COc1cccc(C(=O)Nc2c3c(nn2-c2ccc(Cl)cc2)CS(=O)(=O)C3)c1OC	i	nt
CCCN(CCC)S(=O)(=O)c1ccc(C(=O)N2CCCc3ccccc32)cc1	i	nt
O=C1C(Cl)=C(N2CCC(C(=O)O)CC2)C(=O)c2ccccc21	i	nt
O=C(NCc1ccco1)c1cc2nc(-c3ccc4c(c3)OCO4)cc(C(F)(F)F)n2n1	-8.2*	-8.2
O=C(CSc1nc2cc(Cl)ccc2s1)N1CCCc2ccccc21	-5.9*	-5.9
C/C(CC(=O)Nc1ccc(N(C)C)cc1)=N\NC(=O)c1ccc(C(C)(C)C)cc1	i	nt
O=C(c1cccn2c(=O)c3ccc(Cl)cc3nc12)N1CCN(Cc2ccc3c(c2)OCO3)CC1	-5.8*	-5.8
COc1cccc(C2C(=O)N(C3CCCCC3)CC(=O)N2Cc2ccc(F)cc2)c1 (configuration not stated)	-7*	-7
Cc1ccc(/C=C2/Sc3ccc(C(=O)NCCN4CCOCC4)cc3NC2=O)cc1	i	nt
CCCOc1cccc(C(=O)NC(=S)Nc2cccc(C(F)(F)F)c2)c1	i	nt
CCc1nc2ccccc2c(C(=O)OCC(=O)NC(=O)c2cccn2C)c1C	-5.6*	-5.6
SMILES	KCNQ2 inh	KCNQ2 enhance
Cc1nc(N2CCN(Cc3ccc4c(c3)OCO4)CC2)c2cc(-c3ccccc3)sc2n1	-6.4*	-6.4
COCCCNc1nc2ccccc2nc1NS(=O)(=O)c1cccc(C)c1	i	0.48
CC(C)Oc1ccc(C(CCNCc2ccc(O)cc2)c2ccccc2)cc1 (configuration not stated)	i	nt
Cc1ccccc1Cn1cc(S(=O)(=O)c2ccc(C(C)C)cc2)c(=O)c2cc3c(cc21)OCO3	i	nt
O=C(COC(=O)c1c(Cl)cccc1Cl)Nc1cc(Cl)ccc1Oc1ccccc1	i	nt
Cc1cc(C)c(S(=O)(=O)N2CCC(C(=O)NCc3ccncc3)CC2)c(C)c1	i	0.36
Cn1c(COc2ccccc2O)[n+](C)c2ccccc21	i	nt
CCOC(=O)Cn1c2c(c(=N)c3ccccc31)CCC2	i	0.87
O=C(NCC(c1ccco1)N1CCCC1)c1ccccc1Sc1ccc(C(F)(F)F)cc1[N+](=O)[O-] (configuration not stated)	i	nt
CCOc1ccc2oc(C(=O)NC3CCN(Cc4ccccc4)CC3)c(C)c2c1	i	0.55
CC(=O)NC1(C(=O)O)CCCC1	i	nt
COc1ccc(/C=C(/NC(=O)c2ccccc2)C(=O)NCc2ccco2)cc1	i	1.7
COC(=O)C(c1ccccc1)N(Cc1cccc(CN(C(C(=O)OC)c2ccccc2)S(C)(=O)=O)c1)S(C)(=O)=O (configuration not stated)	i	0.59
O=c1c2ccccc2nc(SCc2nnc(-c3ccccc3Br)o2)n1-c1ccccc1	i	nt
CCOC(=O)C1=NN(C(=O)c2cccc(Br)c2)C(O)(C(C)(C)C)C1 (configuration not stated)	i	22*
CN1CCN(S(=O)(=O)c2cccc(C(=O)Nc3ccccc3N3CCCCC3)c2)CC1	-6*	-6
CC(C)(C)c1ccc(C(=O)NC(=S)Nc2nc3c(s2)CCCC3)cc1	i	8.5*
CCCCCN1CN(S(=O)(=O)c2cccs2)c2nc3ccccc3nc21	i	nt
Cc1c(Cc2ccccc2)c(=O)oc2c(CN(C)C)c(O)c(Cl)cc12	i	0.93
CCN(CC)S(=O)(=O)c1ccc(N2CCOCC2)c(NC(=O)COc2ccc(Cl)cc2)c1	-6.6*	-6.6
